# FLuc counter – firefly luciferase modulation, counter-screen for miR-21 project; purified FLuc, Km substrates, luminescence inhibition; Potency, µM (top dose mostly 57.5 µM), for inactives: top-dose activity change, negative = inhibition, hits mostly inhibitors; 360,000 compounds, 6.9% hits;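 note: plate controls were vehicle for no effect and reference inhibitor for full effect; nearly all actives have a fitted effect of over 55% in size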
# Target sequence (P08659 whole entry, looked up): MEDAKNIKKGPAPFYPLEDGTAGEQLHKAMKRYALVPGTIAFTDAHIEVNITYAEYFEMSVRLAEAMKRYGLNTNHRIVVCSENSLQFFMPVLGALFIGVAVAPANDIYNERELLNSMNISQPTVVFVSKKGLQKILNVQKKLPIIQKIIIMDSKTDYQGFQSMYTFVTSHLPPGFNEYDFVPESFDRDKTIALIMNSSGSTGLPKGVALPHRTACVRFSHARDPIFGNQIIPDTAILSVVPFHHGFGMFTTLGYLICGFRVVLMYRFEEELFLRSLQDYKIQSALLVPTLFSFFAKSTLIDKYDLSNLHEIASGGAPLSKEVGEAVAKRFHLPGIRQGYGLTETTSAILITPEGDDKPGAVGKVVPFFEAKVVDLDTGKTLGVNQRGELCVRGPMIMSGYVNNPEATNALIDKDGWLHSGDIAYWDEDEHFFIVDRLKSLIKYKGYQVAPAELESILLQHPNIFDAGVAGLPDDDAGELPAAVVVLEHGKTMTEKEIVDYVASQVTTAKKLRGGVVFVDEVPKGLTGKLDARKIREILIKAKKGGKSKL
#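 Purified P. pyralis luciferase, 10 nM final, with Km-level 10 uM D-luciferin and 10 uM ATP in 50 mM Tris acetate pH 7.5, 10 mM Mg acetate, 0.01% Tween-20, 0.05% BSA; 6-point qHTS titration about 60 µM downward; luminescence read.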
# NPC1 promoter act – NPC1 promoter activation; Potency, µM (series often up to 9.22 µM), without a hit: at the highest dose activation, most hits filed as activators; Huh7 NPC1 promoter luciferase reporter, 24 h; 320,000 compounds, 2.4% hits; AID 485313; note: % of control where 0% means no effect; nearly all actives have a fitted effect of over 60% in size
#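 Quantitative HTS used a cell-based reporter: Huh7 cells stably bearing the NPC1 promoter upstream of luciferase were treated with compounds for 24 h, and promoter activation was read as luminescence.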
# Rab9 prom act – Rab9 promoter activation. Huh7 Rab9 promoter-luciferase reporter, luminescence, 24 h. Potency, µM (series often up to 9.22 µM), without a hit: at the top dose activation, negative = inhibition, usual class: activators. 320,000 compounds, 2.8% hits; note: % of control where 0% means no effect; nearly all actives have a fitted effect of over 60% in size
#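 Measured in stably transfected Huh7 cells bearing a Rab9 promoter–luciferase construct: 24 h compound treatment at 37 °C, followed by luminescence detection.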
# ELG1 genotox – genotoxicity induction in ELG1-luciferase HEK293T cells. HEK293T ELG1-luciferase reporter, luminescence, 16 h. 330,000 compounds, 1.3% hits. Potency, µM (doses to about 46 µM), for inactives: top-dose activity change, positive = activation, hits mostly activators; note: % of control where 0% means no effect; nearly all actives have a fitted effect of over 60% in size
#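 16 hr compound incubation (37 °C, 5% CO2) of HEK293T cells carrying luciferase-tagged ELG1; luciferase then measured by ONE-Glo luminescence after 30 min at RT.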
# SMN2 splice enh – increases expression of the SMN2 splice variant | HEK293 SMN2-luciferase splicing reporter, luminescence, 30-36 h | Potency, µM (series often up to 46.1 µM), for inactives: at the highest dose activity change, positive = activation, most hits filed as activators | 210,000 compounds, 2.8% hits; note: % of control where 0% means no effect; nearly all actives have a fitted effect of over 55% in size
#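 qHTS luciferase splicing reporter: luminescence rises when SMN2 exon 7 is included in transfected HEK293 cells. Compound exposure lasted 30-36 h at 37C, with 4.5 mM final sodium butyrate as control, followed by a ONE-Glo read.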
# Luc counter – counter-screen: inhibitors of Kinase-Glo firefly luciferase | Q27757 | Kinase-Glo luciferase, ATP luminescence, 8 min | Potency, µM (highest dose often 38.3 µM), for the others: top-dose activity change, negative = inhibition, hits mostly inhibitors | 200,000 compounds, 0.28% hits | AID 1379; note: % is set by controls: 0 for no effect and ±100 for the full control effect; nearly all actives have a fitted effect of over 60% in size
#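 Inhibition of Kinase-Glo luciferase light generation was assessed at 10 uM ATP in pH 7.2 imidazole buffer, with luminescence measured after eight minutes at ambient temperature.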
# Active calls of the source: *; u = inconclusive; x = no result given; ! = a repeat was not active; [ ] = dose if it differs, or a comment. In the library only some 7.5% were active in any assay of this set; here they are far more common. Calls come from the whole dose curve; as a rule, active = well fitted curve in the direction sought with a large enough effect; inconclusive = small, poorly fitted or top-dose-only effect, or another doubt; inactive = no such curve, though single readings can be large; an effect the other way counts as inactive or inconclusive. Potency is the fitted concentration of half-maximal effect.
SMILES,FLuc counter,NPC1 promoter act,Rab9 prom act,ELG1 genotox,SMN2 splice enh,Luc counter
CC(=O)c1cccc(NC(=O)c2sc3nc4n(c(=O)c3c2C)CCCCC4)c1,-17%,-3%,-4%,-6%,x,x
C=CCC1NS(=O)(=O)O[C@H](CCCC)[C@@H]1O (stereo partly specified),-1%,3%,1%,1%,x,x
COc1cccc(-c2nc(SCC(=O)Nc3ccc4c(c3)OCCO4)c(-c3ccccc3)[nH]2)c1,5.4µM*,x,x,x,-20%,x
CN(CCCNC(=O)c1cccc(N2CCCC2=O)c1)c1ccccc1,-6%,1%,0%,-1%,3.2µM*,9%
CCOC(=O)/C=C(\C)Sc1cc(O)c2ccccc2c1O,9.5µM*,-2%,-32%,-12%,x,x
CCn1nc(NS(=O)(=O)c2ccc(NC(C)=O)cc2)c2cc3ccccc3nc21,-22%,1%,-4%,0%,x,x
O=C(Nc1ccn(C2CC(OC(=O)c3ccccc3)C(CO)O2)c(=O)n1)c1ccccc1 (stereo unspecified),0%,1%,3%,-4%,-8%,-7%
COc1ccc(Nc2nc(N)c3ccccc3n2)c(OC)c1,7.6µM*,3.5µM*,4.5µM*,u,x,x
Cc1ccc(Cl)cc1NC(=O)c1cc2ccccc2cc1O,-17%,-31%,-52%,3%,x,x
COC(=O)CSc1ncc2c(n1)-c1ccccc1N(Cc1ccc(Cl)cc1)S2(=O)=O,4%,x,x,x,x,x
COc1cccc(NC(=O)c2ccc3c(c2)OCCO3)c1,0.67µM*,1.8µM*,0.71µM*,2.1µM*,x,x
O=C(Nc1ccc(F)cc1F)c1ccc(-c2ccccc2)s1,-20%,x,x,x,22%,x
Cc1cc(NC(=O)CN2C(=O)CSc3ccc(S(=O)(=O)N(C)C)cc32)ccc1Br,-20%,x,x,x,x,x
CCOc1ccc(-c2cc(CCCC(=O)NCc3cccnc3)no2)cc1,11µM*,u,u,u,13%,4%
O=C(O)c1ccc(-c2nc(-c3ccc(Cl)cc3Cl)cs2)cc1,8.5µM*,1.6µM*,1.4µM*,u,11µM*,2%
COc1cccc(NC(=O)c2ccccc2-c2nc(-c3ccccc3)no2)c1,u,0%,-1%,6%,-13%,-4%
CCN(c1ccccc1)S(=O)(=O)c1nnc(NC(=O)c2ccccc2OC)s1,1.7µM*!,-1%,-3%,-1%,x,x
CN(C)c1ccc(C(=S)NC2CCCCC2)cc1,4.8µM*,3.2µM*,2.8µM*,18µM*,11µM*,2%
CCn1nc(NS(=O)(=O)c2ccc(NC(C)=O)cc2)c2cc3ccc(C)cc3nc21,27µM*,1%,1%,2%,x,x
CCc1ccc(OCC(=O)O/N=C(\N)c2ccccn2)cc1,9.5µM*,3.2µM*,3.2µM*,7.3µM*,x,x
C=CCC[C@@H](Cc1ccc(F)cc1)C(=O)OC[C@H](C)NC(=O)[C@@H](CC=C)CC(=O)N[C@@H](CO)Cc1ccccc1,x,x,x,-1%,x,x
CC(C)OCCCN1C(=O)c2[nH]nc(-c3ccccc3O)c2C1c1ccc(OCc2ccccc2)cc1 (stereo unspecified),3%,x,x,x,-16%,x
Cc1ccccc1C(=O)Nc1c(C)nc(Nc2ccccc2)nc1Nc1ccccc1,0%,x,x,x,-38%,x
COc1ccccc1NC(=O)c1oc2ccccc2c1NC(=O)c1ccco1,-1%,-2%,0%,7%,-25%,-3%
O=c1oc2ccc3ccccc3c2cc1-c1nnc(-c2ccccc2)o1,-18%,-1%,-8%,-2%,-15%,-2%
SMILES,FLuc counter,NPC1 promoter act,Rab9 prom act,ELG1 genotox,SMN2 splice enh,Luc counter
COc1cc(/C=N/N(C)c2ccccc2)ccc1O,2.4µM*,u,u,4.6µM*,u,-3%
Nc1cc(S(=O)(=O)N2CCOCC2)ccc1N1CCCCC1,x,x,x,1%,x,x
COc1cccc(CN2CC(C(=O)NCCc3ccc(C)o3)CCC2=O)c1 (stereo unspecified),-1%,-4%,-5%,5%,x,x
O=S(=O)(Nc1ccc(-c2nc3cccnc3s2)cc1)c1cccs1,-15%,28%,27%,u,u,0%
CSc1cccc(NC(=O)c2cnccn2)c1,u,10%,24%,6%,21%,-5%
COc1ccc(/C(N)=N/OC(=O)C2CCCCC2)cc1OC,u,u,u,-1%,x,x
COc1cc(C(=O)N/N=C/c2ccc3c(c2)c2ccccc2n3C)ccc1O,11µM*,-15%,0%,-9%,x,x
Cc1ccc(C)c(NC(=S)c2ccccn2)c1,17µM*,21%,23%,15%,17%,-11%
CC(=O)c1csc(COc2ccc(Cl)cc2)n1,24µM*,0.89µM*,0.79µM*,u,x,x
CCCCS(=O)(=O)N1CCc2nc(-c3ccc(OC)cc3C)c3c(c2C1)CO[C@@H](c1ccccc1)C3,x,x,x,x,0%[9.22 µM],-3%[7.66 µM]
COc1ccccc1Cc1nc2ccccc2nc1SCC(=O)NCc1ccccc1Cl,-2%,x,x,x,x,x
Cc1cc[n+]2n1CC(O)C2 (stereo unspecified),2%,-3%,3%,0%,x,x
Cc1ccc(/C=N/NC(=O)c2c[nH]c3ccccc23)o1,24µM*,22%,27%,3%,-4%,-4%
COc1ccc(OC)c(CNS(=O)(=O)c2c(C(=O)N3CCCCCC3)c(C)n(C)c2C)c1,-1%,x,x,x,x,x
COC(=O)c1ccc(NC(=O)CC2C(=O)N(c3ccc(F)cc3)C(=O)N2Cc2ccc(OC)cc2)cc1 (stereo unspecified),5%,x,x,x,x,x
Cc1cccn2c(=O)c3cc(C(=O)NC4CCCC4)sc3nc12,u,1%,27%,-1%,x,x
N#CCC(=O)c1ccccc1Oc1ccc(Cl)cc1,u,-6%,-6%,9%,-7%,12%
Cc1ccc(SCc2cc(=O)[nH]c(SCC(=O)Nc3cc(Cl)ccc3Cl)n2)cc1,27µM*,-2%,-5%,-1%,-8%,1%
CCOc1ccc(C(=O)c2cccs2)cc1,17µM*,u,u,u,12%,-4%
COc1cc2ccccc2cc1C(=O)Nc1cccnc1,11µM*,u,u,8.2µM*,13µM*,1%
N/C(=N\OC(=O)COc1ccc(Cl)cc1Cl)c1ccccn1,0.76µM*,0.79µM*,0.71µM*,1.2µM*,x,-8%
Cc1ccc(O)c(NC(=O)/C=C/C(=O)O)c1,3%,-4%,-3%,1%,-18%,1%
O=C(COC(=O)c1cccs1)NC1CCCCC1,21µM*,2%,5%,-1%,1%,-4%
Oc1ccc(Br)cc1/C=N/N1CCN(Cc2ccccc2)CC1,u,15%,3%,3%,-18%,2%
Cc1nc(-c2cc(-c3nc(-c4ccc(C(F)(F)F)cc4)no3)no2)cs1,3%,-3%,0%,-2%,x,x

# Compound activity: PubChem, National Center for Advancing Translational Sciences (NCATS)
